Screening results: PubChem, National Center for Advancing Translational Sciences (NCATS)
Sampled rows, rich in hits. Any-hit rate of the full collection: about 14%.
Shiga inhibitor: A qHTS for Small Molecule Inhibitors of Shiga Toxin. Vero cells, Shiga toxin protein synthesis inhibition reporter. inhibition, % at 38.7 µM. 290,000 tested, 9.2% active; in the data active = inhibition mostly above about 28%, no sharp cut-off; inactive = mostly below about 43%; note: 0% is about no effect
Cycloheximide cs: Cycloheximide Counterscreen for Small Molecule Inhibitors of Shiga Toxin | cell reporter, cycloheximide protein synthesis inhibition counterscreen | max response, % | 300,000 tested, 12% active; in the data active = max response mostly above about 13%, no sharp cut-off; inactive = mostly below about 14%; note: read at 38.3 µM for the half of the compounds with a filed dose; 0% is about no effect
FBPA Giardia inh: qHTS Assay for Inhibitors of Fructose-1,6-bisphosphate Aldolase from Giardia Lamblia. 290,000 tested, 0.71% active. A8B2U2. purified Giardia FBPA. Potency, µM (highest dose often 59.6 µM), inactives show top-dose activity, negative = inhibition, hits mostly inhibitors; note: potency is the fitted concentration of half-maximal effect; % is set by controls: 0 for no effect and ±100 for the full control effect; nearly all actives have a fitted effect of over 55% in size
Target sequence (A8B2U2 whole entry, looked up): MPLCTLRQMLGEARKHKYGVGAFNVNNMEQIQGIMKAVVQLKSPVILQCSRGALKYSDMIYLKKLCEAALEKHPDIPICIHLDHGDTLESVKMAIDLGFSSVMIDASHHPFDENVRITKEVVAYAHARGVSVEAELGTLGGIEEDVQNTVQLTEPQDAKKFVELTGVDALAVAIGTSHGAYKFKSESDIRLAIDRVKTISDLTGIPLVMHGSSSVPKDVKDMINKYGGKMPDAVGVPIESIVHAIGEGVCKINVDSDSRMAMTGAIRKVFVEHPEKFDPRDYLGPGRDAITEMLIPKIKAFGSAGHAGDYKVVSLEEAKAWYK
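Giardia FBPA (40 nM reagent) was preincubated 10 min at RT with compound (up to 57.5 uM final), then substrate plus GAPDH/TPI/NAD/arsenate coupling system with diaphorase/resazurin was added; resorufin fluorescence (525/598 nm) was read after 20 min.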
NS1 function inh: qHTS Assay for Inhibitors of Influenza NS1 Protein Function; Potency, µM (doses to about 46.1 µM), for the others: top-dose activity, positive = more growth; 270,000 tested, 0.4% active; AID 2326, 2010; calls by dose curve; note: potency is the fitted concentration of half-maximal effect; actives are rising curves; nearly all actives have a fitted effect of over 50% in size
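S. cerevisiae expressing influenza A NS1, grown in glucose, washed, then diluted 1:100 into pH 6.0 -URA galactose medium with 23 nl compound. Growth recovery read as OD600; NS1-free strain serves as control.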
LmPK inhibitor: qHTS Assay for Inhibitors of Leishmania Mexicana Pyruvate Kinase (LmPK). Q27686. purified LmPK, Kinase-Glo ATP luminescence, 1 h. Potency, µM (top dose mostly 57.5 µM), without a hit: at the highest dose activity change, negative = inhibition, actives largely listed as inhibitors. 290,000 tested, 0.37% active. AID 1721, 2009; note: potency is the fitted concentration of half-maximal effect; % is set by controls: 0 for no effect and ±100 for the full control effect
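Purified LmPK (0.1 nM) converted ADP (0.1 mM) to ATP with PEP (0.5 mM) in imidazole buffer pH 7.2 with KCl and MgCl2, 1 h at room temperature. ATP was read by Kinase-Glo luminescence; data normalized to uninhibited and no-enzyme controls.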
* = called active by the depositor; ? = inconclusive; . = no result shown; [ ] = remark or other dose. Unless noted, calls come from the whole dose curve; as a rule, active = well fitted curve in the direction sought with a large enough effect; inconclusive = small, poorly fitted or top-dose-only effect, or another doubt; inactive = no such curve, though single readings can be large; an effect the other way counts as inactive or inconclusive.

SMILES | Shiga inhibitor | Cycloheximide cs | FBPA Giardia inh | NS1 function inh | LmPK inhibitor
Cn1ccnc1SCC(=O)Nc1ccc2c(c1)COC2=O | 52* | 14 | 1% | 2% | 7%
COc1ccc(-c2cc(C(=O)Nc3cc(C)nn3-c3ccccc3)no2)cc1 | 72* | 40* | 9% | -3% | -4%
O=C(NNC(=O)C1CCC1)c1ccc(Cl)cc1 | -5 | -1 | . | 18% | -2%
CCOc1ccc(Cc2n[nH]c(=S)n2N)cc1 | 6 | 5 | ? | 9% | 3%
Cc1cc(-c2nc(C)c(C(=O)NN)s2)no1 | -4 | 12 | -10% | 2% | 2%
Cc1ccccc1CS(=O)(=O)CCC(=O)NCc1ccc(F)cc1Cl | 10 | -8 | . | 5% | -8%
Cc1cccc(C(=O)Nc2ccc(S(=O)(=O)N3CCOCC3)cc2C)c1 | . | 0 | 0% | -4% | 0%
Cc1ccc([N+](=O)[O-])cc1S(=O)(=O)NCC1COc2ccccc2O1 (stereo unspecified) | -9 | 9 | 17% | -29% | -1%
Cc1cc(C)cc(OCCCCn2cncn2)c1 | -4 | 1 | -4% | -4% | -4%
O=C(COC(=O)c1c(F)cccc1Cl)NC1CCCC1 | 110* | 51* | 0% | -8% | 0%
Cc1ccc(C)n1-c1sc2c(c1C#N)CCCC2 | 4 | 8 | -2% | 20% | 5%
O=C(N/N=C1/CCS(=O)(=O)c2ccc(F)cc21)c1ccccn1 | 54 | 15 | ? | . | 4%
O=C(Nc1cccnc1Cl)c1cc(-c2ccc(Cl)cc2)on1 | -3 | -2 | 6% | -2% | -6%
Cc1cccc(Nc2nc(-c3ccc4c(c3)OCCO4)cs2)c1 | 120* | 44* | 8% | 10% | 4%
Oc1ccc(CCc2n[nH]c(=S)n2-c2ccc(F)cc2)cc1 | -4 | 1 | 0% | -2% | 7.9µM*
O=c1cc(-c2ccccc2)oc2cc(O)ccc12 | 77* | 51* | 3% | . | .
CCC(CC)C(=O)Nc1cc(C(=O)NCCc2ccccc2)ccc1Cl | 16 | 33* | 2% | 4% | 5%
N#Cc1ccc(S(=O)(=O)NC2CCCCNC2=O)cc1 (stereo unspecified) | -3 | -3 | 24% | -7% | 1%
Cc1cc(C)n(C(C)CNS(=O)(=O)c2ccccc2)n1 (stereo unspecified) | 15 | -4 | 1% | 0% | 0%
CCCCN1C(=S)NC[C@@H]1Cc1cccc2ccccc12 | 60* | 18* | 0% | -40% | 5%
CC(=O)c1nc2ccccc2n1S(=O)(=O)c1ccc(Cl)cc1 | -4 | -2 | 9% | 2% | -1%
COc1ccccc1C(=O)Nc1cc(Cl)ccc1-n1cncn1 | 5 | 3 | 10% | -3% | -7%
Cc1ccc(OCC(=O)N2CCCCC2)c(Br)c1 | 63* | 38* | 7% | -9% | 2%
COc1ccc(C(=O)NCCn2ccc3ccccc32)cc1 | 4 | 13* | -3% | -17% | -4%
Cc1ccc(S(=O)(=O)Nc2nc3c(s2)C(=O)CC(C)(C)C3)cc1 | -15 | 9 | 14% | 4% | 3%
SMILES | Shiga inhibitor | Cycloheximide cs | FBPA Giardia inh | NS1 function inh | LmPK inhibitor
COCCNC(=O)c1cc2cc3ccc(OC)cc3nc2o1 | 50 | 42* | 2% | -3% | 1%
C/C(=N/OC(=O)c1cccc(Cl)c1)c1nccs1 | -6 | -3 | 6% | -55% | -10%
Nc1cc(-c2nc3ncccc3o2)ccc1Cl | 60* | 59* | 0% | 2% | -9%
O=C(NCc1ccco1)Nc1cccc([N+](=O)[O-])c1 | 16 | 13 | -3% | -7% | 0%
Cc1ccc(Nc2nc(-c3ccncc3)cs2)cc1 | 119* | 47* | 0% | -7% | -6%
NC(=O)c1ccccc1NC(=O)NC1CCCCC1 | 10 | -6 | 0% | -1% | -5%
Cc1ccnc(NC(=O)COc2ccccc2[N+](=O)[O-])c1 | 140* | 40* | 3% | . | -15%
COc1ccccc1CN(Cc1nc2ccccc2c(=O)[nH]1)C(=O)Nc1cccc(C)c1 | 44* | 19* | -19% | -58% | 8%
O=C(c1ccco1)N1CCN(C(=O)c2cc(-c3ccncc3)nc3ccc(Br)cc23)CC1 | . | . | . | -64% | .
O=C(O)/C=C\C(=O)Nc1ccccc1C(=O)NC1CCCCC1 | 65* | 42* | 2% | 1% | -2%
C/C(=N\O)c1cccc[n+]1Cc1ccccc1 | . | . | . | -8% | .
Cc1cc(OCc2cc(C(=O)NC3CCC3)no2)cc(C)c1Cl | -2 | 4 | 11% | -17% | -2%
Cc1ccc(C)c(OCC(=O)Nc2ccc3c(c2)OCO3)c1 | 42* | 48* | 9% | -1% | 2%
COc1cc(/C=C2\CC/C(=C\c3cc(OC)c(OC)c(OC)c3)C2=O)cc(OC)c1OC | -1 | -4 | -2% | 0% | 1%
COc1ccc(CCN2C(=O)N[C@@H](CCC(=O)O)C2=O)cc1 | -10 | -5 | -3% | 3% | 1%
CCN(CC(=O)O)CC(=O)O | . | . | . | 0% | .
O=Cc1cn(CCCOc2ccccc2)c2ccccc12 | 51* | 55* | -23% | 17% | 0%
Cc1cc(-c2csc(Nc3ccccn3)n2)ccc1F | 116* | 42* | 6% | -21% | -3%
Cc1cc2nc(/C=C/c3nc4cc(C)c(C)cc4[nH]3)[nH]c2cc1C | 2 | 4 | 6% | 0% | -1%
O=C(Nc1ccccc1NC(=O)NC1CCCCC1)NC1CCCCC1 | 35 | 27* | 2% | -5% | 2%
CN(CCc1ccc(Cl)c(Cl)c1)C[C@@H](O)COc1ccc(NS(C)(=O)=O)cc1 | . | . | -1% | . | .
O=[N+]([O-])c1cc(N=Nc2ccc3ccccc3c2)ccc1O | . | 13* | 11% | 3% | 2%
COc1ccc(CCNC(=O)c2ccc(C)s2)cc1OC | 20 | 1 | 3% | -3% | 0%
O=C(CSc1cn(Cc2ccccc2)c2ccccc12)N1CCOCC1 | 96* | 21* | -3% | -9% | 1%
COc1ccc(-n2cc(-c3ccccc3)[nH]c2=S)c(OC)c1 | -17 | -4 | 14% | -12% | -3%
SMILES | Shiga inhibitor | Cycloheximide cs | FBPA Giardia inh | NS1 function inh | LmPK inhibitor
CC(C)C[C@@H](CSc1ccc(Br)cc1)N1CCN(C)CCC1=O | 57* | 40* | 2% | ? | 0%
CSc1ncccc1C(=O)NC1CCCCCCC1 | 22 | -3 | 10% | -1% | -5%
CCOc1ccc2[nH]c3c(NCCO)ncnc3c2c1 | 36 | 20* | 12% | -1% | -1%
CC(C)NC(=O)N1CCC2(CC1)CCN(C(=O)c1ccco1)CC2 | . | . | 7% | . | .
CCCc1ccc(C(=O)CCC(=O)O)cc1 | 65* | 52* | 27% | ? | -4%
Cc1cc(C)c2c(N)c(C(=O)N3CCN(c4ncccn4)CC3)sc2n1 | 53 | 31* | -4% | -3% | 14%
O=C1COc2ccc3ccccc3c21 | 40 | 16* | -3% | 1% | 1%
